Giardia FBPA inh = Giardia lamblia aldolase inhibition | purified Giardia FBPA | 290,000 compounds, 0.71% hits | Potency, µM (doses to about 59.6 µM), hits mostly inhibitors | A8B2U2; active means well fitted inhibition curve with a large enough effect; inconclusive means small, poorly fitted or top-dose-only effect, or effect the other way; further: nearly all actives have a fitted effect of over 55% in size
Target sequence (A8B2U2 whole entry, looked up): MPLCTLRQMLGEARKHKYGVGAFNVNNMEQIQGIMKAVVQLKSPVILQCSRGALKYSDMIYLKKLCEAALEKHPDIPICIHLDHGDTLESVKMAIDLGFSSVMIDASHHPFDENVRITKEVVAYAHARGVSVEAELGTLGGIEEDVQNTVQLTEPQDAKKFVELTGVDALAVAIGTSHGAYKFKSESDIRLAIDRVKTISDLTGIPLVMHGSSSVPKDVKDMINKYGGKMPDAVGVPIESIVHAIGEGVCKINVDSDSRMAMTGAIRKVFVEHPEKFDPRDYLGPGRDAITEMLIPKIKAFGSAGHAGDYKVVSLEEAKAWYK
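40 nM FBPA preincubated 10 min at RT with compound (up to 57.5 uM final), then substrate plus GAPDH/TPI/NAD/arsenate coupling and diaphorase/resazurin added. Fluorescence read after 20 min at RT, 525/598 nm.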
Vaccinia mCherry = vaccinia inhibition (mCherry reporter) | Vaccinia virus mCherry reporter infection, fluorescence | Potency, µM (top dose mostly 36.5 µM), most hits filed as inhibitors | 310,000 compounds, 0.63% hits; calls by dose curve; tested in A549 cells; further: nearly all actives have a fitted effect of over 35% in size
VACV Venus inh = vaccinia inhibition (Venus reporter). Potency, µM (highest dose often 36.5 µM), actives largely listed as inhibitors. 330,000 compounds, 0.46% hits. Vaccinia virus Venus reporter expression, fluorescence. AID 720580; calls by dose curve; tested in A549 cells; further: nearly all actives have a fitted effect of over 30% in size
FMDV inh = blocks foot and mouth disease virus; FMDV antiviral cell-based qHTS; Potency, µM (top dose mostly 57.9 µM), hits mostly inhibitors; 410,000 compounds, 1.2% hits; AID 1159524; calls by dose curve; tested in HEK293T cells; further: read-out not given here; nearly all actives have a fitted effect of over 45% in size
Each line names hits and unclear results; the compound was inactive in the other large screens. Compounds with a hit are over-represented: about 2.2% of the library has one in this group of screens.

O=C(NCCc1ccccc1)c1ccc2c(c1)OCCCO2	FMDV inh 1.12µM
O=C(CN(Cc1cccs1)C(=O)CSc1nnc(COc2ccccc2)o1)NC1CCCCC1	FMDV inh 40µM (no result: Vaccinia mCherry)
Cc1noc(C)c1COc1ccc(C(=O)NNC(=O)c2ccccc2O)cc1	Vaccinia mCherry 3.5µM, VACV Venus inh inconclusive (no result: Giardia FBPA inh)
Cc1cc(C)cc(C(=O)NCc2nc(-c3cccc(NC(=O)c4ccccn4)c3)oc2C)c1	none (no result: Giardia FBPA inh)
Cc1nn(-c2ccccc2)c2c1C(c1ccncc1)C(C#N)=C(N)O2 (stereo not drawn)	none (no result: Vaccinia mCherry)
C[C@@H]1O[C@@H](O[C@H]2C[C@@H](O)[C@]3(CO)[C@H]4[C@H](O)C[C@]5(C)[C@@H](C6=CC(=O)OC6)CC[C@]5(O)[C@@H]4CC[C@]3(O)C2)[C@H](O)[C@H](O)[C@H]1O	Vaccinia mCherry 0.5µM, VACV Venus inh 0.63µM, FMDV inh inconclusive
O=C1NC(=S)NC(=O)C1=Cc1c(Cl)cccc1Cl	FMDV inh 20µM (no result: Giardia FBPA inh)
CCOC(=O)C1=C(N)OC2=C(C(=O)CCC2)C1c1cccs1 (stereo not drawn)	Giardia FBPA inh 13µM (no result: FMDV inh)
CCOc1ccc(C(=O)c2ccc(OC)c(O)c2O)cc1	Giardia FBPA inh inconclusive
C=CCn1c(SCC(=O)/C(C#N)=C(\C)N)nc2sc(CC)cc2c1=O	FMDV inh 22.4µM
CC(=O)Nc1ccc(Nc2nc(C)c([N+](=O)[O-])c(N(C)c3ccccc3)n2)cc1	FMDV inh 31.6µM
C[C@@H]1C[C@@H]([C@@H](C)CC2CC(=O)NC(=O)C2)C(=O)[C@@H](C)C1	none (no result: Vaccinia mCherry, VACV Venus inh, FMDV inh)
COc1cc2c(cc1OC)C(c1ccc(-c3ccc(Cl)cc3Cl)o1)=NCC2	Vaccinia mCherry inconclusive, FMDV inh 14µM
Nc1[nH]c(=O)nc2nnsc12	none (no result: Giardia FBPA inh, FMDV inh)
NC(=O)CSc1ncnc2c1nnn2Cc1ccc(F)cc1	FMDV inh 35µM
O=C1NC(=O)C(=Cc2ccc(SC3CCCCC3)o2)C(=O)N1	FMDV inh 17.8µM (no result: Vaccinia mCherry, VACV Venus inh)
Fc1ccc(-[n+]2nc(Nc3ccccc3)sc2-c2c3ccccc3cc3ccccc23)cc1	Giardia FBPA inh 22µM, VACV Venus inh inconclusive, FMDV inh 40µM
C=C1C(=O)OC2C[C@@]3(C)CCCC(C)C3=CC12 (stereo partly drawn)	Vaccinia mCherry inconclusive, VACV Venus inh inconclusive, FMDV inh inconclusive
CC(C)(C)OC(=O)N[C@@H](Cc1ccccc1)c1nnc(S(=O)(=O)Cc2ccccc2)o1	none (no result: Vaccinia mCherry, VACV Venus inh, FMDV inh)
CC[C@@]1([C@@H]2O[C@@H]([C@H]3O[C@@](O)(CO)[C@H](C)C[C@@H]3C)C[C@@H]2C)CC[C@H]([C@]2(C)CC[C@]3(C[C@H](O)[C@@H](C)[C@@H]([C@@H](C)[C@@H](OC)C(C)C(=O)O)O3)O2)O1 (stereo partly drawn)	none (no result: Vaccinia mCherry, VACV Venus inh, FMDV inh)
Cc1oc(-c2ccc3c(c2)OCCO3)cc1C(=O)NC(CCC(=O)O)C(=O)O (stereo not drawn)	none (no result: Vaccinia mCherry, VACV Venus inh)
Nc1c(C(=O)NC2CC2)sc2nc3c(c(-c4ccco4)c12)CC/C3=C/c1ccco1	Giardia FBPA inh 5.6µM
O=C(Nc1ccc(Br)cn1)c1cnn2c1NC(=C1CC1)C=C2C(F)F	none (no result: Giardia FBPA inh, FMDV inh)
CN(C)CCCNC(=O)C[C@H]1C[C@H](C(=O)N2CCCCC2)[C@@]2(C)c3[nH]c4cc(-c5ccco5)ccc4c3CCN2C1=O	Vaccinia mCherry inconclusive (no result: Giardia FBPA inh)
Cc1ccc2nc(NC(=O)CCCC(=O)O)sc2c1	FMDV inh 7.9µM
CCN(CC)CCNC(=O)c1nn(-c2ccc(Cl)cc2)c2c1CCc1cc(OC)ccc1-2	Vaccinia mCherry inconclusive, VACV Venus inh 13µM, FMDV inh inconclusive (no result: Giardia FBPA inh)
C=CCn1c(SCC(=O)N2CCc3ccccc3C2)nc2sc(C)cc2c1=O	VACV Venus inh inconclusive, FMDV inh 22.4µM (no result: Vaccinia mCherry)
O=C(CCS(=O)(=O)c1ccc(Cl)cc1)Nc1nnc(-c2ccco2)o1	Vaccinia mCherry 10µM, VACV Venus inh inconclusive (no result: Giardia FBPA inh)
O=C1Nc2ccccc2/C1=C/C(=O)c1cccs1	FMDV inh 22µM
COc1cccc(NC(=O)CN(C)C(=O)c2cc(-c3ccco3)nc3ccccc23)c1	none (no result: Giardia FBPA inh)
O=C(Cc1cccs1)NCCSc1c(-c2ccc(Cl)cc2)[nH]c2ccccc12	Vaccinia mCherry 11.2µM, VACV Venus inh 12.6µM, FMDV inh 22.4µM
COc1ccccc1Sc1nc(-c2ccccn2)ncc1OC	Giardia FBPA inh inconclusive, Vaccinia mCherry 5.01µM
Nc1cc(-c2ccncc2)c[nH]c1=O	Giardia FBPA inh 1.8µM
Cc1ccc(NC(=O)NC(=S)NC(=O)c2ccccc2)cc1	Giardia FBPA inh inconclusive, Vaccinia mCherry inconclusive, VACV Venus inh 7.1µM
CCCCCc1c(CC)ncn1CCc1ccccc1OC	FMDV inh 39.8µM (no result: Giardia FBPA inh)
CCC(c1nnnn1Cc1ccccc1)N(Cc1ccccc1)Cc1cc2cc(C)ccc2[nH]c1=O (stereo not drawn)	none (no result: Giardia FBPA inh, FMDV inh)
CC1=CC(O)C(O)C2(C)C1CC1OC(=O)CC3C(C)C(O)C(=O)C2C13CO (stereo not drawn)	Vaccinia mCherry 8.9µM, VACV Venus inh 6.3µM (no result: Giardia FBPA inh)
CC(=O)Nc1cc(C(=O)N2CCN(C(=O)c3ccco3)CC2)cc2ncn(CCc3ccccn3)c12	none (no result: Giardia FBPA inh)
Cc1cccc(/C=C/c2nc3ccccc3c(=O)[nH]2)c1	none
CC1(C)C(=O)C=C[C@]2(C)C1CC(=O)[C@]1(C)C2CC[C@@]2(C)C(c3ccoc3)OC(=O)C3O[C@@]321 (stereo partly drawn)	FMDV inh 17.8µM
Cn1c(N)c(C(=O)CSc2nn(-c3ccccc3)c(=S)s2)c(=O)n(C)c1=O	Vaccinia mCherry inconclusive, FMDV inh 25.1µM (no result: Giardia FBPA inh)
Cc1ccccc1Nc1c(-c2ccc(Cl)s2)nc2ccccn12	none (no result: Giardia FBPA inh, FMDV inh)
COCc1c(C(=O)NC2CCCC2)cnn1-c1nccc(-c2cccs2)n1	none (no result: Giardia FBPA inh)
CCC(COC)NC(=O)c1cnn(-c2ncc3c(n2)-c2ccccc2CCC3)c1C (stereo not drawn)	none (no result: Giardia FBPA inh)
COc1cc(-n2nc(C)c3c2OC(N)=C(C#N)C3c2ccccc2)c(Cl)c(Br)c1O (stereo not drawn)	FMDV inh 22µM
CCCCCCN(CCCCCC)c1ccc(/C=C/c2ccnc3ccccc23)cc1	none (no result: Giardia FBPA inh, FMDV inh)
CCOC(=O)[C@]12Cc3cc(Cl)ccc3[C@H]1N(C(C)C)C(=O)c1ccccc12	Vaccinia mCherry inconclusive, VACV Venus inh inconclusive, FMDV inh 10µM (no result: Giardia FBPA inh)
CN(C)CCCN(C(=O)c1cc2cc([N+](=O)[O-])ccc2s1)c1nc2cc3c(cc2s1)OCCO3	Vaccinia mCherry 14.1µM, VACV Venus inh 12.6µM, FMDV inh 39.8µM (no result: Giardia FBPA inh)
COC1CCC(OC2CC(C3(C)CCC4(CC(O)C(C)C(C(C)/C=C(\C)C(=O)C(C)CC(C)C(=O)O)O4)O3)OC3(OC(C4OC(O)(CO)C(C)CC4C)CC3C)C2C)OC1C (stereo not drawn)	Vaccinia mCherry 6.3µM, VACV Venus inh 7.9µM, FMDV inh 18µM (no result: Giardia FBPA inh)
COC(=O)c1ccc2nc(NC(=O)C3CCCCC3)sc2c1	none (no result: Vaccinia mCherry, VACV Venus inh)
COc1ccc2[nH]cc(CCNc3ncncc3-c3ccccc3C)c2c1	FMDV inh 20µM (no result: Vaccinia mCherry, VACV Venus inh)
CN(C)c1ccc(C(=S)Nc2ccccc2)cc1	Vaccinia mCherry inconclusive
COc1ccc(N2CSC3=C(C#N)C(c4cc(OC)c(OC)cc4OC)CC(=O)N3C2)c(OC)c1 (stereo not drawn)	Giardia FBPA inh 1.99µM
Cc1cc(O)cc(O)c1C(=O)OC1(C)C(=O)C=C2C=C(/C=C/CO)OC=C2C1=O (stereo not drawn)	none (no result: Vaccinia mCherry, VACV Venus inh, FMDV inh)
